# From PMC7862700, “An all-to-all approach to the identification of sequence-specific readers for epigenetic DNA modifications on cytosine”
# Tests used:
# Assay in all cases: DAPPL (digital affinity profiling via proximity ligation, sequencing); 10 mM Tris-HCl pH 7.5, 50 mM NaCl, 1 mM DTT, 4% glycerol, room temperature, 30 min; GST-TFs on glutathione beads, 16-mer random dsDNA library, 0.1% formaldehyde crosslink after washing; high values mean tight binding
# [1] = biological target: T1, FLI1 (Homo sapiens, UniProt Q01543 1-452); settings: protein: recombinant; tags: N-terminal GST; dsDNA, one strand shown
# T1 sequence: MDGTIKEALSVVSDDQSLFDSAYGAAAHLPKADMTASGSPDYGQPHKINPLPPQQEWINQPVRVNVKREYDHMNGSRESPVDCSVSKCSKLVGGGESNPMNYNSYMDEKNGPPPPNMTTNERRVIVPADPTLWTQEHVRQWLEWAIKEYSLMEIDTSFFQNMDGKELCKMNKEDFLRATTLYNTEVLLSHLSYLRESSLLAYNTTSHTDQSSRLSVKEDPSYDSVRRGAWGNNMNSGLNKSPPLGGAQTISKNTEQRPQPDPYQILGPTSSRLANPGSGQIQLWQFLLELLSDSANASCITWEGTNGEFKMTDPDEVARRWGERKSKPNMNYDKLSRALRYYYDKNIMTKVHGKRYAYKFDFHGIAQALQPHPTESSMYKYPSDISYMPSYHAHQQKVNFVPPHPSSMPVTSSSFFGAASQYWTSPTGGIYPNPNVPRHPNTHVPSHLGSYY
# Method in brief: (§1)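 Beads coated with glutathione captured GST-fused human transcription factors that had been expressed in yeast, and the factors were then given DNA barcodes and pooled with a tag-only sample. The pools were incubated with 200 nmole of a random double-stranded 16-mer DNA library in Tris/NaCl/DTT/glycerol buffer for 30 min at room temperature, washed, crosslinked with 0.1% formaldehyde and proximity-ligated with BsaI/T4 ligase at 37 °C for 1 h. PCR amplification and Illumina NextSeq500 sequencing came last. Binding signal is each hexamer's read frequency for a factor divided by its frequency for the tag-only sample.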
# [2] = biological target: T2, ELK1 (Homo sapiens, UniProt P19419 1-428); settings: protein: recombinant; tags: N-terminal GST; dsDNA, one strand shown
# T2 sequence: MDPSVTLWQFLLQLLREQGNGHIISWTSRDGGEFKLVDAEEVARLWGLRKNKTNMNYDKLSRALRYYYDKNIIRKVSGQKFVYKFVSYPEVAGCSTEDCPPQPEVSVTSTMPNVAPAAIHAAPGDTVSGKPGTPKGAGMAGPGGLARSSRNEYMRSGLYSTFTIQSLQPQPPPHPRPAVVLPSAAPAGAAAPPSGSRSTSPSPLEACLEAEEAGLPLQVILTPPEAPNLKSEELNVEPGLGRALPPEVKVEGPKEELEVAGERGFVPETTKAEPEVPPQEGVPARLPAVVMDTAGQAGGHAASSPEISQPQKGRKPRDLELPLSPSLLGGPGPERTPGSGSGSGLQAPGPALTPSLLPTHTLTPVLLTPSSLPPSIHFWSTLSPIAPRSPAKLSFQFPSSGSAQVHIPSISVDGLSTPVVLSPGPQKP
# Method in brief: as §1
# [3] = biological target: T3, GABPA (Homo sapiens, UniProt Q06546 1-454); settings: protein: recombinant; tags: N-terminal GST; dsDNA, one strand shown
# T3 sequence: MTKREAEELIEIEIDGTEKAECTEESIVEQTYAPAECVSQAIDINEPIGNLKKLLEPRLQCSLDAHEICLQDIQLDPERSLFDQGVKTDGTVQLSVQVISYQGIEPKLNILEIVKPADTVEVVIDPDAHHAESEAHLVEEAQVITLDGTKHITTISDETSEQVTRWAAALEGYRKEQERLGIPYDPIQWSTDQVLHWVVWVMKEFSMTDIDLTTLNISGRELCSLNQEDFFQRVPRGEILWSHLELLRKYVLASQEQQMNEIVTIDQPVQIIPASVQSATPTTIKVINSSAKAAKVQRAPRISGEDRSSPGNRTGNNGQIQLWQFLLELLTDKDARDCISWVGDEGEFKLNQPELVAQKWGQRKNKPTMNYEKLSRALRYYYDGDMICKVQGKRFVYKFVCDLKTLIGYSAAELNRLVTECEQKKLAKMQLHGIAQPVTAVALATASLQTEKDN
# Method in brief: as §1
# [4] = biological target: T4, ERG (Homo sapiens, UniProt P11308 1-479); settings: protein: recombinant; tags: N-terminal GST; dsDNA, one strand shown
# T4 sequence: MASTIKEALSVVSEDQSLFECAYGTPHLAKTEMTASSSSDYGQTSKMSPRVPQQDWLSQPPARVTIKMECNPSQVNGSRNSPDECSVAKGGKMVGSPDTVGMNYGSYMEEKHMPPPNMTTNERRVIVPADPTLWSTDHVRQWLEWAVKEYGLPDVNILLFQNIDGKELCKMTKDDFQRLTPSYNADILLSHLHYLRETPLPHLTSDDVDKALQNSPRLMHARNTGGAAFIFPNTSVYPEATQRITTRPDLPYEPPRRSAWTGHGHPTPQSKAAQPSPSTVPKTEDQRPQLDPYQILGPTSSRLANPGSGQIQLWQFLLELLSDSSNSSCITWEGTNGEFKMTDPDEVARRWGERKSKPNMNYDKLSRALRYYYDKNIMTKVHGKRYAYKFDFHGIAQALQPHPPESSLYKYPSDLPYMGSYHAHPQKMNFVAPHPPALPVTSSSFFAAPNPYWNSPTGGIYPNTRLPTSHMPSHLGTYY
# Method in brief: as §1
# [5] = biological target: ELF1 (Homo sapiens, UniProt P32519 1-619); settings: protein: recombinant; tags: N-terminal GST; dsDNA, one strand shown
# Method in brief: as §1
# [6] = biological target: T5, EHF (Homo sapiens, UniProt Q9NZC4 1-300); settings: protein: recombinant; tags: N-terminal GST; dsDNA, one strand shown
# T5 sequence: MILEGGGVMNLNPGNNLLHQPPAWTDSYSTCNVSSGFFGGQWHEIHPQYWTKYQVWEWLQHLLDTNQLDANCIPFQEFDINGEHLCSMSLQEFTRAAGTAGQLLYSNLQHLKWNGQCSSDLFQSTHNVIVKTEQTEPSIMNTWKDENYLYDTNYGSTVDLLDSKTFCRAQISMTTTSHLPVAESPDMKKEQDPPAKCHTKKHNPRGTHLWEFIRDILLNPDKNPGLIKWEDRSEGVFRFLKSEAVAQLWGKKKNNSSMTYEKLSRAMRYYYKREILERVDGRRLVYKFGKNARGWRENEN
# Method in brief: as §1
# [7] = biological target: SPI1 (Homo sapiens, UniProt P17947 1-270); settings: protein: recombinant; tags: N-terminal GST; dsDNA, one strand shown
# Method in brief: as §1
# [8] = biological target: SPIB (Homo sapiens, UniProt Q01892 1-262); settings: protein: recombinant; tags: N-terminal GST; dsDNA, one strand shown
# Method in brief: as §1
# [9] = biological target: T6, ELK3 (Homo sapiens, UniProt P41970 1-407); settings: protein: recombinant; tags: N-terminal GST; dsDNA, one strand shown
# T6 sequence: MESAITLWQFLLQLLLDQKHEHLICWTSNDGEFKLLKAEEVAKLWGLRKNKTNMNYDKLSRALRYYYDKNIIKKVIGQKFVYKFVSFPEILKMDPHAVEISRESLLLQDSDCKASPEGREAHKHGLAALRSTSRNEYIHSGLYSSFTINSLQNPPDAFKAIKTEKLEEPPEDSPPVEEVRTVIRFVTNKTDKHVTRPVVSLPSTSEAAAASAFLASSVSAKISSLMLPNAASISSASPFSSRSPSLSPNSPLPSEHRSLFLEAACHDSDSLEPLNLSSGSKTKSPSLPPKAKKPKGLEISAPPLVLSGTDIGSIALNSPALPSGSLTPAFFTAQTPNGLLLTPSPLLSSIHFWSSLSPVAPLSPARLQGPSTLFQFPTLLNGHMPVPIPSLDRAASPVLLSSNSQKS
# Method in brief: as §1
# [10] = biological target: T7, FEV (Homo sapiens, UniProt Q99581 1-238); settings: protein: recombinant; tags: N-terminal GST; dsDNA, one strand shown
# T7 sequence: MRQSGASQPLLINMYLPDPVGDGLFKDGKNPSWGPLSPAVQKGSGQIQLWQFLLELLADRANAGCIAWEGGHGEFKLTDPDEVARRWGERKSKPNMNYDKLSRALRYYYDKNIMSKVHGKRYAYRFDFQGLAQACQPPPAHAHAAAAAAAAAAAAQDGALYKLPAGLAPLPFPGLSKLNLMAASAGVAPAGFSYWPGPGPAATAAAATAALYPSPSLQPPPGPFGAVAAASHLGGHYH
# Method in brief: as §1
# [11] = biological target: ETV5 (Homo sapiens, UniProt P41161 1-510); settings: protein: recombinant; tags: N-terminal GST; dsDNA, one strand shown
# Method in brief: as §1
# [12] = biological target: HSF1 (Homo sapiens, UniProt Q00613 1-529); settings: protein: recombinant; tags: N-terminal GST; chain copies: 3; dsDNA, one strand shown
# Method in brief: as §1
# [13] = biological target: T8, SPIC (Homo sapiens, UniProt Q8N5J4 1-248); settings: protein: recombinant; tags: N-terminal GST; dsDNA, one strand shown
# T8 sequence: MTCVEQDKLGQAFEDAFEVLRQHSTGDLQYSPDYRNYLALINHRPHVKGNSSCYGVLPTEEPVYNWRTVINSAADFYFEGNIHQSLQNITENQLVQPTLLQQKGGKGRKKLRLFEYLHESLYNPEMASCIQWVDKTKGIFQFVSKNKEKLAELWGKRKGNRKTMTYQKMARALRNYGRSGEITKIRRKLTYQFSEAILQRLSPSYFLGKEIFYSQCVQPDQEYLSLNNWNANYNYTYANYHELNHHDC
# Method in brief: as §1
# [14] = biological target: ELF4 (Homo sapiens, UniProt Q99607 1-663); settings: protein: recombinant; tags: N-terminal GST; dsDNA, one strand shown
# Method in brief: as §1
# [15] = biological target: T9, ELK4 (Homo sapiens, UniProt P28324-2 1-405); settings: protein: recombinant; tags: N-terminal GST; dsDNA, one strand shown
# T9 sequence: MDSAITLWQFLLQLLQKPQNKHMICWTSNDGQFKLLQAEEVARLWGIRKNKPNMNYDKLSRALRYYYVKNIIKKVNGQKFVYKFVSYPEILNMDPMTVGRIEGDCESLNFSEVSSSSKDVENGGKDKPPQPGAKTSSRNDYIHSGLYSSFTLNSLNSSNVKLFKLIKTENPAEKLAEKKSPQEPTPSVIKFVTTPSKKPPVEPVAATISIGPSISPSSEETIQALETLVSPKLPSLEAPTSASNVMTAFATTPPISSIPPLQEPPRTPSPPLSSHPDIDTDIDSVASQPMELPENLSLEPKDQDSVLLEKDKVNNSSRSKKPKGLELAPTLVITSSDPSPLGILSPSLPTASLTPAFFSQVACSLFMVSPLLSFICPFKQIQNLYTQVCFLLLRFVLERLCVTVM
# Method in brief: as §1
# [16] = biological target: T10, ETV2 (Homo sapiens, UniProt O00321 1-342); settings: protein: recombinant; tags: N-terminal GST; dsDNA, one strand shown
# T10 sequence: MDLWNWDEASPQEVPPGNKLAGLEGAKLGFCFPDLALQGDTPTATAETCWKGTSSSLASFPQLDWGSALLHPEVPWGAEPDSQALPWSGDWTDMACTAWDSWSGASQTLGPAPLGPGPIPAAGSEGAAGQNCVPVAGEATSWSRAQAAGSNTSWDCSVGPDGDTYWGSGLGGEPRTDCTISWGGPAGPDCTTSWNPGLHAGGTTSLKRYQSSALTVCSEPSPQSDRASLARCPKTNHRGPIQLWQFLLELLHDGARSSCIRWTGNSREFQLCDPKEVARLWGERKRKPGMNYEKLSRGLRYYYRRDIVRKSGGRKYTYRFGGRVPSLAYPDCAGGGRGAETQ
# Method in brief: as §1
# [17] = biological target: T11, ELF3 (Homo sapiens, UniProt P78545 1-371); settings: protein: recombinant; tags: N-terminal GST; dsDNA, one strand shown
# T11 sequence: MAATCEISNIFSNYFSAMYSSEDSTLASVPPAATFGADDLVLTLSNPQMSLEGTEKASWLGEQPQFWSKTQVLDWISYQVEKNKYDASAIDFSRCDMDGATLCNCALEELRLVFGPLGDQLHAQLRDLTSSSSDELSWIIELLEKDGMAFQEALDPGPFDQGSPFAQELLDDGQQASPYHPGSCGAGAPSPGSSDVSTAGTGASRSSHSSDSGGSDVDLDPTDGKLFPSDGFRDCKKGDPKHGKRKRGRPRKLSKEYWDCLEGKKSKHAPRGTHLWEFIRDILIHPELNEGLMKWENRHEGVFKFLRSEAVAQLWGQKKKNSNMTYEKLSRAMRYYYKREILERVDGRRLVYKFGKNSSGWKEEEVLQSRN
# Method in brief: as §1
# [18] = biological target: CRX (Homo sapiens, UniProt O43186 1-299); settings: protein: recombinant; tags: N-terminal GST; dsDNA, one strand shown
# Method in brief: as §1
# [19] = biological target: ETV1 (Homo sapiens, UniProt P50549 1-477); settings: protein: recombinant; tags: N-terminal GST; dsDNA, one strand shown
# Method in brief: as §1
# Sequence of ELF4 (Q99607 whole entry): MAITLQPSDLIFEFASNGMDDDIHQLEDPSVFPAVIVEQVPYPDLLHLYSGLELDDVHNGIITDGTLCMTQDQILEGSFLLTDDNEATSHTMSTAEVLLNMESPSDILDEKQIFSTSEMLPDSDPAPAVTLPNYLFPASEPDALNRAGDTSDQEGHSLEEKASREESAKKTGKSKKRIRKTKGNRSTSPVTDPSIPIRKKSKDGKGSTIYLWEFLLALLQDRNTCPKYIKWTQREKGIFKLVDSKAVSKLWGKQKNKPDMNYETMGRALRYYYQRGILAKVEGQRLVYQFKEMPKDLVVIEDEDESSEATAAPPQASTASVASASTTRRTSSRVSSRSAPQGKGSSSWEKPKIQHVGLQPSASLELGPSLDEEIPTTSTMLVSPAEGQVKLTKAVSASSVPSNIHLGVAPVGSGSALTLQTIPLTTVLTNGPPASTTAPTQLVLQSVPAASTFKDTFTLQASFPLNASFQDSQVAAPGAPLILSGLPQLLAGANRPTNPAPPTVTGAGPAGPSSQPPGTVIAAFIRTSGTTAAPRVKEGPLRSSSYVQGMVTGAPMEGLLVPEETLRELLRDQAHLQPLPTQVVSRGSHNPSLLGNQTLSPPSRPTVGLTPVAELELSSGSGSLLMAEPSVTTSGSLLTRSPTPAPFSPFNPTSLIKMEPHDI
# Sequence of SPIB (Q01892 whole entry): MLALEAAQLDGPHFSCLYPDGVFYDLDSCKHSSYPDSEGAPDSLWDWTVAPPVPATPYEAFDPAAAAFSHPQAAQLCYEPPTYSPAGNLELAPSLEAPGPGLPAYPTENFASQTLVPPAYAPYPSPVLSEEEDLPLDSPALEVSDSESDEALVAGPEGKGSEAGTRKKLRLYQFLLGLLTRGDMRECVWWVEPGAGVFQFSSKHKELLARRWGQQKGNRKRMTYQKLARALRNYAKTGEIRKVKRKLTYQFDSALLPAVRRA
# Sequence of CRX (O43186 whole entry): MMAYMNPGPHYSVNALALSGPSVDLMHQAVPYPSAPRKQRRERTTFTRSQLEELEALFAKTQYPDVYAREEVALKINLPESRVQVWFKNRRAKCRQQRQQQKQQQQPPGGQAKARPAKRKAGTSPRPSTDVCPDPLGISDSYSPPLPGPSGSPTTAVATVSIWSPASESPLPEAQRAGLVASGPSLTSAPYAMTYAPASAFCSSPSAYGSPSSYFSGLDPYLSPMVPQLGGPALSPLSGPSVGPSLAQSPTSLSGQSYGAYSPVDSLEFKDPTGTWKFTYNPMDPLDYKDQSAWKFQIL
# Sequence of ETV1 (P50549 whole entry): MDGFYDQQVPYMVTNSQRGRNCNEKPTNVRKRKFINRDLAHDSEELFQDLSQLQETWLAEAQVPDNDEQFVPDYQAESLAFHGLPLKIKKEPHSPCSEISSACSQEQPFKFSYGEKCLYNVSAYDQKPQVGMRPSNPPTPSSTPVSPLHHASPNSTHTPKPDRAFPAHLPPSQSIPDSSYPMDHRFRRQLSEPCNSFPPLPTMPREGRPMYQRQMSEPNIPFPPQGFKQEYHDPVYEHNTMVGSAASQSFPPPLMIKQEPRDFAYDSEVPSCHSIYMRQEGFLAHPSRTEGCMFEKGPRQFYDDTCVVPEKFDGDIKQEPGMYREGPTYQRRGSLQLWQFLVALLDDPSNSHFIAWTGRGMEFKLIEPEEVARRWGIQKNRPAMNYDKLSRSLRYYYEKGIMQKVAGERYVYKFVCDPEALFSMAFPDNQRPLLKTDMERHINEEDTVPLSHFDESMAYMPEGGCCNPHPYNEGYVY
# Sequence of ELF1 (P32519 whole entry): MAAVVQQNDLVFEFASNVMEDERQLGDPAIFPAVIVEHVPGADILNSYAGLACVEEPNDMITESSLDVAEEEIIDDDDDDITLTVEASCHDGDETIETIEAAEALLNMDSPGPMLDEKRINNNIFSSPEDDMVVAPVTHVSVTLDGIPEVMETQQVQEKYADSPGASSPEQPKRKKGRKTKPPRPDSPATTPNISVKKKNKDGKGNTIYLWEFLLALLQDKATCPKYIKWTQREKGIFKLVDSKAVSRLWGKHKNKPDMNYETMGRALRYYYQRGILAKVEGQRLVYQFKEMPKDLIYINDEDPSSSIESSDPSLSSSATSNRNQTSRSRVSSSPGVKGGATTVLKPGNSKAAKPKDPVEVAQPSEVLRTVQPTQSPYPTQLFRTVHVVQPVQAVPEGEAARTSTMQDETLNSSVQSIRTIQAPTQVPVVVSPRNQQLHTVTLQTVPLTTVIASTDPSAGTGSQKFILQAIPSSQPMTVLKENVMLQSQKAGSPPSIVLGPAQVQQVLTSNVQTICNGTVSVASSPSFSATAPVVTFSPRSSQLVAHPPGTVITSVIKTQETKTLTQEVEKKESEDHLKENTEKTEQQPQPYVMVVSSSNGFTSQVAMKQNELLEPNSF
# Sequence of HSF1 (Q00613 whole entry): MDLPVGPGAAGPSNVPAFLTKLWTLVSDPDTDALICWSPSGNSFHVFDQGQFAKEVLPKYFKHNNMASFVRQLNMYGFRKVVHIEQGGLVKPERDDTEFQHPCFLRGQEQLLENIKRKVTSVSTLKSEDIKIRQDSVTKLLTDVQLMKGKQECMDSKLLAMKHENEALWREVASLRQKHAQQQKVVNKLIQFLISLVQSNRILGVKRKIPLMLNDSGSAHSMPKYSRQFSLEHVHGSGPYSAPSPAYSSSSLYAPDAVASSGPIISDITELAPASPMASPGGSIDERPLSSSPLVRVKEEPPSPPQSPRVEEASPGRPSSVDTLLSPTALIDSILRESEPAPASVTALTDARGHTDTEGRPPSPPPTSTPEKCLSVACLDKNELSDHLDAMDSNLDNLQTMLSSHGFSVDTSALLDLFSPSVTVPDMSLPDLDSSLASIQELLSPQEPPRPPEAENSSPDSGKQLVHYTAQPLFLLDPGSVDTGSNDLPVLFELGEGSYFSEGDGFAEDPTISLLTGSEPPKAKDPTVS
# Sequence of ETV5 (P41161 whole entry): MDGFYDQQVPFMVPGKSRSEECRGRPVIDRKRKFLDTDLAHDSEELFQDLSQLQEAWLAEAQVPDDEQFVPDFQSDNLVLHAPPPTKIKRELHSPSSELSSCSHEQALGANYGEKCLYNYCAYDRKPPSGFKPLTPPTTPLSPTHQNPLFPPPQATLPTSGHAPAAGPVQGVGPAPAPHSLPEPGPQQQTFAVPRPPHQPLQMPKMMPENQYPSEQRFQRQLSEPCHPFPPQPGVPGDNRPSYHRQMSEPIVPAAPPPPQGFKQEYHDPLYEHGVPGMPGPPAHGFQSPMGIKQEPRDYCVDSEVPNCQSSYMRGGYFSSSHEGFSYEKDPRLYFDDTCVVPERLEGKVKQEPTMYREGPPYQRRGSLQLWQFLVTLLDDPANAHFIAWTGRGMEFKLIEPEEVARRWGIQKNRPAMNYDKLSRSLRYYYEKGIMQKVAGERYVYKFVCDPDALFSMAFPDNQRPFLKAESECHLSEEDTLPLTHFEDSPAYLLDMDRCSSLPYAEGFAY
sequence,measurement,setting,value
ATTCCT,binding signal,[1],"1.46 fold enrichment (6-mer frequency, TF over GST control)"
same,binding signal,[2],"1.37 fold enrichment (6-mer frequency, TF over GST control)"
same,binding signal,[3],"1.28 fold enrichment (6-mer frequency, TF over GST control)"
same,binding signal,[4],"1.27 fold enrichment (6-mer frequency, TF over GST control)"
same,binding signal,[5],"1.42 fold enrichment (6-mer frequency, TF over GST control)"
same,binding signal,[6],"1.34 fold enrichment (6-mer frequency, TF over GST control)"
same,binding signal,[7],"1.46 fold enrichment (6-mer frequency, TF over GST control)"
same,binding signal,[8],"1.43 fold enrichment (6-mer frequency, TF over GST control)"
same,binding signal,[9],"1.3 fold enrichment (6-mer frequency, TF over GST control)"
same,binding signal,[10],"1.34 fold enrichment (6-mer frequency, TF over GST control)"
same,binding signal,[11],"1.39 fold enrichment (6-mer frequency, TF over GST control)"
same,binding signal,[12],"1.57 fold enrichment (6-mer frequency, TF over GST control)"
same,binding signal,[13],"1.27 fold enrichment (6-mer frequency, TF over GST control)"
same,binding signal,[14],"1.39 fold enrichment (6-mer frequency, TF over GST control)"
same,binding signal,[15],"1.22 fold enrichment (6-mer frequency, TF over GST control)"
same,binding signal,[16],"1.45 fold enrichment (6-mer frequency, TF over GST control)"
same,binding signal,[17],"1.2 fold enrichment (6-mer frequency, TF over GST control)"
same,binding signal,[18],"1.33 fold enrichment (6-mer frequency, TF over GST control)"
same,binding signal,[19],"1.28 fold enrichment (6-mer frequency, TF over GST control)"
